Bioassay records from PubChem BioAssay.
Rows were chosen to be rich in hits. Some 2.4% of all compounds tested hit in one or more screens of this group.
FEN1 inhibitor – qHTS Assay for the Inhibitors of Human Flap endonuclease 1 (FEN1). P39748. Recombinant FEN1 flap cleavage, fluorescence, 15 min. Potency, µM (titrated, usually from 114 µM), hits mostly inhibitors. 390,000 tested, 0.35% active. AID 588795, 2011; note: nearly all actives have a fitted effect of over 65% in size
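Reaction started by adding substrate (50 nM final) to 10 nM enzyme after 15 min room-temperature compound preincubation. Reads at 0 and 15 min, with data normalized and fitted to a four-parameter Hill equation.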
Pol eta inh – qHTS for Inhibitors of Polymerase Eta | DNA polymerase eta (Homo sapiens), Q9Y253 | recombinant Pol eta, fluorescent DNA replication assay | Potency, µM (titrated, usually from 114 µM), hits mostly inhibitors | 390,000 tested, 1.2% active
Target sequence (Q9Y253 whole entry, looked up): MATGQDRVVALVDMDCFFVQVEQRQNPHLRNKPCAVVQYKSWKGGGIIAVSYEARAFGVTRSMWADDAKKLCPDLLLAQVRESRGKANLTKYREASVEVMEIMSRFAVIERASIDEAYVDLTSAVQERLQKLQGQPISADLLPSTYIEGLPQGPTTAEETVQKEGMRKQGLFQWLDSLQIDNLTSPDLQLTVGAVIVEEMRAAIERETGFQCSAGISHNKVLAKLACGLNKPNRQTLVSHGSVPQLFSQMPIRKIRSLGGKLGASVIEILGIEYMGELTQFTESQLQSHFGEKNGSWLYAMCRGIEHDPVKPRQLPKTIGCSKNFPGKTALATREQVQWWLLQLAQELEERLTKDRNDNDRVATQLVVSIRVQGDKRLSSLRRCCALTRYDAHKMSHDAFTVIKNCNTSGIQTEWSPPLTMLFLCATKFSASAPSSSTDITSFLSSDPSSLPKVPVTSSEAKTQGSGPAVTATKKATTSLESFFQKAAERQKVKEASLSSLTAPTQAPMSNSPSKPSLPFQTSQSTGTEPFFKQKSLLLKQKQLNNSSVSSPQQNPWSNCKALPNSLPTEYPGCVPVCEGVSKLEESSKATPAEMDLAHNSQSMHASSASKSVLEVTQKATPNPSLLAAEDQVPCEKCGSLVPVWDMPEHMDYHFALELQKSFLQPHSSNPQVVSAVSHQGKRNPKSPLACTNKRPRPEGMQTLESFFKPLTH
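Pol eta (10 nM) was preincubated with compounds for 15 min at room temperature, after which fluorescent replication substrate (50 nM final) was added to start the reaction. Fluorescence was read kinetically at 0 and 10 min.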
Pol beta inh – qHTS Assay for Inhibitors of DNA Polymerase Beta; Potency, µM (top dose mostly 114 µM), hits mostly inhibitors; 340,000 tested, 1.3% active; P06746; Pol beta primer extension/strand displacement, fluorescence kinetic
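Curves were derived by four-parameter Hill fits of normalized qHTS data. The kinetic fluorescent primer-extension read was taken at 0 and 10 min after 50 nM substrate, following a 15 min room-temperature preincubation of 10 nM enzyme with compounds.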
WRN inhibitor – qHTS for Inhibitors of WRN Helicase. WRN helicase unwinding, fluorescent forked duplex, kinetic. 360,000 tested, 0.46% active. AID 651768, 2012. Potency, µM (highest dose often 114 µM), usual class: inhibitors; note: nearly all actives have a fitted effect of over 55% in size
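Kinetic red-fluorescence monitoring (525/598 nm) tracks WRN helicase activity after 100 nM fluorophore-quencher forked duplex and 2 mM ATP are added to 20 nM enzyme pretreated 15 min at room temperature with compound.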
Pol iota inh – qHTS for Inhibitors of Polymerase Iota; Pol iota fluorescent replication assay, 10 min; Potency, µM (top dose mostly 115 µM), most hits filed as inhibitors; 390,000 tested, 1% active; AID 588590, 2011
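Fluorescent replication assay read twice, at 0 min and 10 min after adding 50 nM (final) substrate. Enzyme (10 nM) and compounds were first incubated 15 min at room temperature; enzyme-free buffer wells were negative controls.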
POLK inh – qHTS for Inhibitors of Polymerase Kappa | AID 588579, 2011 | purified Pol kappa, fluorescent DNA synthesis assay, 10 min | Potency, µM (highest dose often 107 µM), actives largely listed as inhibitors | 400,000 tested, 0.53% active
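Kinetic fluorescence readout at 0 and 10 min followed reaction start with substrate at 50 nM final. Beforehand, enzyme (10 nM Pol kappa) stood 15 min with compound at room temperature; buffer-only wells were negative controls.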
Large screens that a line does not name were inactive; ! = not confirmed by another sample. Calls come from the whole dose curve; as a rule, active = well fitted curve in the direction sought with a large enough effect; inconclusive = small, poorly fitted or top-dose-only effect, or another doubt; inactive = no such curve, though single readings can be large; an effect the other way counts as inactive or inconclusive.

CNc1nc(-c2ccccc2C)nc2ccccc12	none (no result: FEN1 inhibitor, Pol eta inh, Pol beta inh, WRN inhibitor, Pol iota inh)
O=C(Nc1ccc(S(=O)(=O)Nc2ncccn2)cc1)c1ccccc1	none
COCCCNC(=O)c1ccc2c3c(onc13)-c1ccccc1C2=O	FEN1 inhibitor 44.7µM, Pol eta inh 44.7µM, WRN inhibitor 22.4µM, Pol iota inh inconclusive
Cc1c(NC(=O)c2ccco2)cccc1-c1nc2cccnc2s1	Pol eta inh 45µM, Pol iota inh inconclusive
Cc1cccc(C2=N[C@@H](Cc3ccccc3)CO2)c1	none (no result: FEN1 inhibitor, Pol eta inh, Pol beta inh, WRN inhibitor, Pol iota inh)
Cc1cc2oc(C(=O)Nc3ccc(S(=O)(=O)Nc4onc(C)c4C)cc3)cc(=O)c2cc1C	FEN1 inhibitor inconclusive, Pol eta inh 79.4µM, Pol iota inh inconclusive (no result: WRN inhibitor)
COc1cc(OC)c(N(C)C(=O)c2sc3nc4n(c(=O)c3c2C)CCCCC4)cc1Cl	none (no result: WRN inhibitor)
CC(C)c1ccc(S(=O)(=O)/N=C2/C=C(Sc3ncn[nH]3)C(=O)c3ccccc32)cc1	FEN1 inhibitor 79.4µM, Pol eta inh 12.6µM, Pol beta inh 22.4µM, WRN inhibitor 31.6µM, Pol iota inh 3.55µM, POLK inh 79.4µM
O=C(NCCSc1ccc(Br)cc1)c1ccc2nc[nH]c2c1	Pol eta inh 22µM, Pol beta inh 40µM, Pol iota inh 20µM
COC(=O)c1cc2c(cc1NC(=O)c1c(C)nn(-c3ccc(C)cc3)c1-n1cccc1)OCO2	none (no result: WRN inhibitor)
Cc1ccc(S(=O)(=O)/N=C2/C=C(Sc3ncn[nH]3)C(=O)c3ccccc32)cc1	FEN1 inhibitor 50.1µM, Pol eta inh 3.55µM, Pol beta inh inconclusive, WRN inhibitor 31.6µM, Pol iota inh 1.12µM
O=C(NCC(c1ccco1)N1CCCC1)c1ccc(S(=O)(=O)Nc2ccccc2Cl)cc1 (stereo unspecified)	Pol eta inh inconclusive, Pol iota inh inconclusive, POLK inh 79.4µM (no result: Pol beta inh)
Cc1ccc(OCCCSc2nc(-c3ccc(C(C)(C)C)cc3)nc3cc(=O)[nH]n23)cc1C	FEN1 inhibitor inconclusive, Pol eta inh 45µM, Pol beta inh inconclusive (no result: WRN inhibitor)
CCOC(=O)Cc1csc(NC(=O)CSc2nc(-c3ccccc3)c(C#N)c(=O)[nH]2)n1	none
COc1ccc(N2CC(NC(=O)c3ccc(S(=O)(=O)N4CCCCC4)cc3)CC2=O)cc1OC (stereo unspecified)	none (no result: WRN inhibitor)
COc1ccccc1C(=O)NC1(C(F)(F)F)C(=O)Nc2c1c(=O)[nH]c(=O)n2-c1ccc(F)cc1 (stereo unspecified)	none (no result: WRN inhibitor)
CC1=C/C(=C(\c2ccc(O)c(C)c2)c2ccccc2S(=O)(=O)O)C=CC1=O	Pol beta inh inconclusive
Cc1ccc(S(=O)(=O)Nc2ccc(O)c(Sc3ncn[nH]3)c2)cc1	none
O=[N+]([O-])c1cc(CN(CCO)CCO)ccc1O	Pol eta inh inconclusive, Pol beta inh 50.1µM, Pol iota inh 25.1µM, POLK inh inconclusive
CCN(C(=O)COC(=O)/C(C#N)=C/c1ccc(N(C)C)cc1)C1CCS(=O)(=O)C1 (stereo unspecified)	WRN inhibitor inconclusive, Pol iota inh 56µM, POLK inh inconclusive (no result: Pol beta inh)
Cc1noc(NS(=O)(=O)c2ccc(NC(=O)Nc3ccc(Cl)c(Cl)c3)cc2)c1C	Pol eta inh 50.1µM, Pol beta inh inconclusive, Pol iota inh inconclusive
O=c1c2ccccc2sn1-c1ccccc1	FEN1 inhibitor inconclusive, WRN inhibitor 50µM, Pol iota inh inconclusive
O=C(NCc1ccc(F)cc1)c1cc(Sc2ccc(F)cc2F)nc2ccccc12	none (no result: WRN inhibitor)
CCOc1ccc(Cl)cc1C(c1c(C)[nH][nH]c1=O)c1c(C)[nH][nH]c1=O	Pol iota inh inconclusive
Cc1cccc(NC(=O)CSc2nc(NS(=O)(=O)c3ccccc3)cc(=O)[nH]2)c1	Pol beta inh 32µM, Pol iota inh inconclusive
COC(=O)CCNC(=O)Cc1ccc(S(=O)(=O)N2CCCCC2)s1	Pol eta inh 79µM, Pol iota inh inconclusive (no result: Pol beta inh)
COc1ccccc1CCNC(=O)c1ccc2nc[nH]c2c1	Pol eta inh inconclusive, Pol beta inh 45µM
CCOc1ccc(N2C(=O)N(Cc3c(F)cccc3Cl)c3ccccc3S2(=O)=O)cc1	none (no result: WRN inhibitor)
N#C/C(=C\c1ccc(-c2ccc(C(=O)O)cc2)o1)C(=O)NCC1CCCO1 (stereo unspecified)	Pol eta inh 13µM, Pol beta inh 16µM, Pol iota inh inconclusive, POLK inh inconclusive
COc1ccc(C(=O)Nc2cccnc2Cl)cc1OC	Pol beta inh inconclusive
Cc1cccc(NS(=O)(=O)c2ccc3oc(=O)c4ncn(C)c4c3c2)c1C	Pol beta inh inconclusive (no result: WRN inhibitor)
O=C1c2ccccc2C(=O)c2c1cccc2N(CCO)CCO	none
Cn1c(SCC(=O)Nc2nc3ccccc3s2)ncc(C(=O)Nc2ccc(Cl)cc2)c1=O	none (no result: WRN inhibitor)
CCN(C(=O)COC(=O)c1cc2c(s1)CCCC2)c1c(N)n(Cc2ccccc2)c(=O)[nH]c1=O	Pol eta inh inconclusive, Pol iota inh 45µM (no result: Pol beta inh)
COc1ccc(O)c(/C=N/NC(=O)c2ccc(OCc3cccc(Br)c3)cc2)c1	Pol beta inh 15.8µM, Pol iota inh inconclusive
CCOC(=O)c1c(NC(=O)COc2cccc(C(F)(F)F)c2)sc2c1CCCCC2	none (no result: WRN inhibitor)
COC(=O)CSc1nc(-c2ccccc2)nc2ccc(F)cc12	none
Cn1c(C(=O)NCCc2ccccc2)cc2cc(S(=O)(=O)N3CCCCC3)ccc21	none (no result: WRN inhibitor)
CC(C)C[C@H](NC(=O)C1CC(=O)N(c2ccc3c(c2)OCO3)C1)C(=O)NC1CCCC1 (stereo partly specified)	Pol eta inh 89µM
CCOc1ccc(NC(=O)Cn2sc3nc(C)cc(C)c3c2=O)cc1	FEN1 inhibitor 89.1µM, WRN inhibitor 20µM, Pol iota inh inconclusive
Cc1ccc(NC(=O)Cn2c(=O)n(CCCCC(=O)NCc3ccc4c(c3)OCO4)c(=O)c3ccccc32)cc1	none (no result: WRN inhibitor)
O=C1CCCC(O)=C1N=Nc1c(Cl)cc(C(F)(F)F)cc1Cl	Pol beta inh inconclusive, WRN inhibitor 79µM, Pol iota inh 79µM, POLK inh inconclusive
